Laboratory results published in the supplement of paper PMC10849652.
About 8,800 targets were measured; listed, in parts, are those with a hit and a random draw of the rest. About 0.5% of all pairs of compound and target were hits. Unmarked numbers belong to inactive results.

Tests used:
Assay in all cases: log2 fold change, soluble protein after heating vs DMSO (PISA); higher = thermal stabilisation; K562 lysate, 10 uM; active = over 0.2 and 3.5 SD of the protein, either way, in both replicates (recomputed)
lapatinib = compound: CS(=O)(=O)CCNCc1ccc(-c2ccc3ncnc(Nc4ccc(OCc5cccc(F)c5)c(Cl)c4)c3c2)o1 [lapatinib]
Method in brief: (§1)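 K562 pellets were dounce-homogenised in PBS pH 7.4 with 1 mM MgCl2, and the crude extract at 1 mg/mL protein was treated with 10 μM compound for 30 min. Aliquots were heated for 3 min across 48°C-58°C, pooled, and brought to 0.5% NP-40 at 4°C; soluble protein was the supernatant after 21,000xg for 90 min. Soluble protein was quantified by TMTpro 16plex LC-MS/MS with channel sums equalised, and reported as log2 fold change in thermal stability against DMSO controls, with values from duplicates.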

pictilisib = compound: CS(=O)(=O)N1CCN(Cc2cc3nc(-c4cccc5[nH]ncc45)nc(N4CCOCC4)c3s2)CC1 [pictilisib]
Method in brief: as §1

crizotinib = compound: C[C@@H](Oc1cc(-c2cnn(C3CCNCC3)c2)cnc1N)c1c(Cl)ccc(F)c1Cl [crizotinib]
Method in brief: as §1

[1] = compound: C[C@H](C1=CC=C(C=C1)C(=O)NC2=C3C=CNC3=NC=C2)N
Method in brief: as §1

duvelisib = compound: C[C@H](Nc1ncnc2nc[nH]c12)c1cc2cccc(Cl)c2c(=O)n1-c1ccccc1 [duvelisib]
Method in brief: as §1

gandotinib = compound: Cc1cc(Nc2cc(CN3CCOCC3)c3nc(C)c(Cc4ccc(Cl)cc4F)n3n2)n[nH]1 [gandotinib]
Method in brief: as §1

tozasertib = compound: Cc1cc(Nc2cc(N3CCN(C)CC3)nc(Sc3ccc(NC(=O)C4CC4)cc3)n2)n[nH]1 [tozasertib]
Method in brief: as §1

doramapimod = compound: Cc1ccc(-n2nc(C(C)(C)C)cc2NC(=O)Nc2ccc(OCCN3CCOCC3)c3ccccc23)cc1 [doramapimod]
Method in brief: as §1

bafetinib = compound: Cc1ccc(NC(=O)c2ccc(CN3CC[C@H](N(C)C)C3)c(C(F)(F)F)c2)cc1Nc1nccc(-c2cncnc2)n1 [bafetinib]
Method in brief: as §1

[2] = compound: Cc1cccc(CC(=O)N2CCc3c2ccc(-c2cn(C)c4ncnc(N)c24)c3F)n1
Method in brief: as §1

Chain of UniProt Q01664 (Q01664 whole entry, looked up): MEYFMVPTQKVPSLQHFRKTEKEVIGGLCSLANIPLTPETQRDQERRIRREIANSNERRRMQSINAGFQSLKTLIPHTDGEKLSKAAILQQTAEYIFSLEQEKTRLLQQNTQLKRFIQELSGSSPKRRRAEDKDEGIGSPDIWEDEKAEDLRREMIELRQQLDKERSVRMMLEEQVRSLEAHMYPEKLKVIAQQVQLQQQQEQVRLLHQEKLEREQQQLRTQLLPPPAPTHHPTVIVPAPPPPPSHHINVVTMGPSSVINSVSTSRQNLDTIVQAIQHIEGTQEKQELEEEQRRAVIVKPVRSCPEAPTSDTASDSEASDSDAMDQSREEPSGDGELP
Chain of UniProt P06753 (P06753 whole entry, looked up): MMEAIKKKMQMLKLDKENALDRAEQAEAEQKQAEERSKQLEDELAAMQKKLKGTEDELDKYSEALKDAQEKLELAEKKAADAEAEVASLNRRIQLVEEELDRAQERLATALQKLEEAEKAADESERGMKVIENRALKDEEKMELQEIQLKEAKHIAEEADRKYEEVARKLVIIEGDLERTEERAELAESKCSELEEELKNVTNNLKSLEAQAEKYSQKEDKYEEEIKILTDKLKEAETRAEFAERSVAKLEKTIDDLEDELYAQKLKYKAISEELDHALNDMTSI
Chain of UniProt Q5BJF2 (Q5BJF2 whole entry, looked up): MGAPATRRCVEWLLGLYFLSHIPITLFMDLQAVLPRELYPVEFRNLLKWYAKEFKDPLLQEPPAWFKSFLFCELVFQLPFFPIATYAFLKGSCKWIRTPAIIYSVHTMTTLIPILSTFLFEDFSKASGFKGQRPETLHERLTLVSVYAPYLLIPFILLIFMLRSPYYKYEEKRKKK
Chain of UniProt Q53S58 (Q53S58 whole entry, looked up): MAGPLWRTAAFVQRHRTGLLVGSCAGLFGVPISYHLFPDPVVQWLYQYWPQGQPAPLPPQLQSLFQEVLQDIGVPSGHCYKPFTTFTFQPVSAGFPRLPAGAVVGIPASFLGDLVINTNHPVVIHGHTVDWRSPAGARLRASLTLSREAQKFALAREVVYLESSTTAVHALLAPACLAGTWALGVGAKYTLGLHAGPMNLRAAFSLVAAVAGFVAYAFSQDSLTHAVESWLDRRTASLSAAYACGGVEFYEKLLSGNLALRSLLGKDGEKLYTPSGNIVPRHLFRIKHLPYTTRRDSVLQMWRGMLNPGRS
Chain of UniProt Q9H5L6 (Q9H5L6 whole entry, looked up): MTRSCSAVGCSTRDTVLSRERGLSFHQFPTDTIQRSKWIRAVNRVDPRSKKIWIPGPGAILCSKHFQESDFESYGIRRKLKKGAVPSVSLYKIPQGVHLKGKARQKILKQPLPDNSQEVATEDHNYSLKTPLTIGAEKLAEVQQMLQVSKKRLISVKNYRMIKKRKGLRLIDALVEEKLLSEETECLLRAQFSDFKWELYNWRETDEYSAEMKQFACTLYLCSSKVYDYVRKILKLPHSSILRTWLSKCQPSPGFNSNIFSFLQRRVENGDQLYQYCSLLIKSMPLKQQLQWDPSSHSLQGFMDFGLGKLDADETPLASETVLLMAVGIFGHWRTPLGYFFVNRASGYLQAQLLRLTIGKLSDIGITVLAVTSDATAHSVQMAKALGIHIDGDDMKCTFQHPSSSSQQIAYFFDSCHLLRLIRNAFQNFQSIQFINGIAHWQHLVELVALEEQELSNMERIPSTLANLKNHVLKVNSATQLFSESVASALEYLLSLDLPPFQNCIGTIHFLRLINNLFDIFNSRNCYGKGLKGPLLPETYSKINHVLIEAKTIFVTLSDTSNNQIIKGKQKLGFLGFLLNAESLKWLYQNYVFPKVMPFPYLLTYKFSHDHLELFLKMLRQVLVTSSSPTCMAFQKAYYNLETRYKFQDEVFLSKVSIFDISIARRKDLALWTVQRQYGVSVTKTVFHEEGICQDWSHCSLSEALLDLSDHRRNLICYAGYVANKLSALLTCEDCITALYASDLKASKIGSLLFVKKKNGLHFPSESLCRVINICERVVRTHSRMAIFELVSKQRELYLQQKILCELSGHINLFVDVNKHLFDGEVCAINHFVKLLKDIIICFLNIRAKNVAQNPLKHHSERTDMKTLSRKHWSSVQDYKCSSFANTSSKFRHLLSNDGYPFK
Chain of UniProt O14933 (O14933 whole entry, looked up): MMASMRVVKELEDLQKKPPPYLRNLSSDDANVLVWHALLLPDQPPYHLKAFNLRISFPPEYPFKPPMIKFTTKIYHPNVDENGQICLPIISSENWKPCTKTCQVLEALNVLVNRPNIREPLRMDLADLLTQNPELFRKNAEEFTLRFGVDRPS
Chain of UniProt P42167 (P42167 whole entry, looked up): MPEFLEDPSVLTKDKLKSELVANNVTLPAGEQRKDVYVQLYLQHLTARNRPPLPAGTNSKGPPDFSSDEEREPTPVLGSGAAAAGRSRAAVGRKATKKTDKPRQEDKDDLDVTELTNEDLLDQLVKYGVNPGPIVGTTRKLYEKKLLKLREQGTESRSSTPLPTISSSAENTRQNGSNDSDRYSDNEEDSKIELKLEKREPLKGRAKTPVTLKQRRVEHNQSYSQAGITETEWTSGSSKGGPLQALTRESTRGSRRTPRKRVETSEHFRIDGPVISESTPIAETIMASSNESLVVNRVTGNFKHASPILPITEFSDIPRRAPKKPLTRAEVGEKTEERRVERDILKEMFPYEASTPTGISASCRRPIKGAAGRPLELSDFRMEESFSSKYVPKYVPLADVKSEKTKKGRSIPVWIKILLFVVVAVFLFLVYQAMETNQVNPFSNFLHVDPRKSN
Chain of UniProt P62328 (P62328 whole entry, looked up): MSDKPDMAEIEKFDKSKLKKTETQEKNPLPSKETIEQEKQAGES
Chain of UniProt Q8WVT3 (Q8WVT3 whole entry, looked up): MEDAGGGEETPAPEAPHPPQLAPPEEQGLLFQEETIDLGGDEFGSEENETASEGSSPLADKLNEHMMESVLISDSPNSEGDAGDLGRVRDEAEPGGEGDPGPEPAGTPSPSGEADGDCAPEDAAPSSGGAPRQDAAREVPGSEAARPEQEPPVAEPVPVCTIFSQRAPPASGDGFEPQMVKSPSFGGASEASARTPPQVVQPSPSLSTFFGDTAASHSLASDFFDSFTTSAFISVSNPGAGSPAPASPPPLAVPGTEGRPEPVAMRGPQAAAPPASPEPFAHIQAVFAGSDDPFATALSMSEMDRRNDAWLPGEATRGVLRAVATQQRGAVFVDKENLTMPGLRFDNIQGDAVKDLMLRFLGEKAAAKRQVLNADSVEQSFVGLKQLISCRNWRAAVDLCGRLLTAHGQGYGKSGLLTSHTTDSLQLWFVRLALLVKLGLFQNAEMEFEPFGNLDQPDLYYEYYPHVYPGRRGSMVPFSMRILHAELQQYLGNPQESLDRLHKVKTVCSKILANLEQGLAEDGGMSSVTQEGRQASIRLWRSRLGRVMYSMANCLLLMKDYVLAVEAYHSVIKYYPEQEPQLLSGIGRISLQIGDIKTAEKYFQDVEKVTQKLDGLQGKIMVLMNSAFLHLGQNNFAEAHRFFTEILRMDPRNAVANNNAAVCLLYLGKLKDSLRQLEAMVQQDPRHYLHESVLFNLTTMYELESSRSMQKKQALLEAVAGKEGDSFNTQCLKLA
Chain of UniProt P29144 (P29144 whole entry, looked up): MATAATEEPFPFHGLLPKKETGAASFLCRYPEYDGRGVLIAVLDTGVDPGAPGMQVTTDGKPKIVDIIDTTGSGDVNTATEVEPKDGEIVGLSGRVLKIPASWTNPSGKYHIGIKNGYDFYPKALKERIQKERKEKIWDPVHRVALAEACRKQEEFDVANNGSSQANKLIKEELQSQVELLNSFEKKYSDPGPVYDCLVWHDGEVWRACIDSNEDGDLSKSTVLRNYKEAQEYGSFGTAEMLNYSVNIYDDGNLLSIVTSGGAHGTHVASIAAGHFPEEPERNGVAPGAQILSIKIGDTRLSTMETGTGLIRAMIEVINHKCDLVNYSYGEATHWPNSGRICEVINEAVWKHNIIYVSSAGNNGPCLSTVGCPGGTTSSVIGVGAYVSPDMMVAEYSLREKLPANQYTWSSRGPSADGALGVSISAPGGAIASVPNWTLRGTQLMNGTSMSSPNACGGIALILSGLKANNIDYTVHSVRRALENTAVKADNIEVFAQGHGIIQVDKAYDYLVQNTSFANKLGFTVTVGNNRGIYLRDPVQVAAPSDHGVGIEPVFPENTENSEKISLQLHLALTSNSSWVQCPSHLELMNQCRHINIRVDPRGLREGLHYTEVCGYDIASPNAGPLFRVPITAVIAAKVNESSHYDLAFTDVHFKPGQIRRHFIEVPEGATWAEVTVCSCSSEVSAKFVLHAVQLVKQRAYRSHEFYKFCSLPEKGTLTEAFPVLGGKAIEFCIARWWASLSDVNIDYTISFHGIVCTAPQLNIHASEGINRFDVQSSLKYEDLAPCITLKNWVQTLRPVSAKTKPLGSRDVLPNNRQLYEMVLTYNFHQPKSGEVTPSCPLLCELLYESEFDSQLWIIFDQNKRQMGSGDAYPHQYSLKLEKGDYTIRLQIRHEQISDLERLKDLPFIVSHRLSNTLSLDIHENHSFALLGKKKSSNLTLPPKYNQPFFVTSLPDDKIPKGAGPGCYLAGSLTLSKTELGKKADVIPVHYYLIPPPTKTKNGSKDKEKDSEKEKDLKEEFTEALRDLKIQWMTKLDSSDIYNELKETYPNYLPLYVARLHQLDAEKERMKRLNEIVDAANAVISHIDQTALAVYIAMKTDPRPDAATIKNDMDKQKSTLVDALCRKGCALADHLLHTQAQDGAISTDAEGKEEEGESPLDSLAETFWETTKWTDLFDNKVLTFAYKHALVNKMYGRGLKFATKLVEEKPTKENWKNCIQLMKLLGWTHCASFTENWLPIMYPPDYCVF
Chain of UniProt Q9P0S9 (Q9P0S9 whole entry, looked up): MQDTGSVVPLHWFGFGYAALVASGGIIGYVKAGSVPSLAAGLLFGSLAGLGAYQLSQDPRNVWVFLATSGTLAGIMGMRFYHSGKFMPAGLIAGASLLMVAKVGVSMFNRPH
Chain of UniProt Q9NRX6 (Q9NRX6 whole entry, looked up): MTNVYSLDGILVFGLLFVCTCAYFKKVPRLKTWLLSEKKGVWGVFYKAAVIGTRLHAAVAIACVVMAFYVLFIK

Target	log2 fold change (lapatinib)	log2 fold change (pictilisib)	log2 fold change (crizotinib)	log2 fold change [1]	log2 fold change (duvelisib)	log2 fold change (gandotinib)	log2 fold change (tozasertib)	log2 fold change (doramapimod)	log2 fold change (bafetinib)	log2 fold change [2]
TMEM97 (UniProt Q5BJF2)	-0.052	-0.004	0.113	-0.277 (active)	0.014	0.17	-0.013	-0.127	-0.015	0.12
UCHL5 (UniProt Q5LJA9)	0.027	0.001	-0.036	-0.07	0.082	-0.074	0.003	0.067	-0.07	-0.156
TMEM161B (UniProt Q8NDZ6)	-0.057	-0.05	0.007	0.009		-0.289 (active)	0.009	-0.03	0.007	0.077
TTC5 (UniProt Q8N0Z6)	0.039	-0.021	-0.053	-0.064	0.032	-0.048	0.076	0.007	-0.052	0.04
TMEM177 (UniProt Q53S58)	0.018	0.002	0.053	-0.005		-0.125	-0.016	-0.056	-0.059	-0.013
TMSB4X (UniProt P62328)	0.12	-0.553	0.015	-0.132		0.65	0.123	-0.24	-0.546	-0.166
TTC38 (UniProt Q5R3I4)	-0.034	-0.029	0.031	0.213	-0.022	-0.116	-0.011	0.301 (active)	0.065	-0.186
TRIM56 (UniProt Q9BRZ2)	0.001	-0.002	-0.002	0.085	0.003	-0.071	0	0.023	-0.132	0.085
TRAPPC12 (UniProt Q8WVT3)	0.02	-0.017	-0.033	-0.017	0.012	-0.042	-0.029	-0.036	-0.039	0.048
TEX30 (UniProt Q5JUR7)	-0.07	-0.122	-0.035	-0.517 (active)	0.102	0.007	-0.003	0.036	0.066	0.069
TFAP4 (UniProt Q01664)	-0.05	0.022	0.009	0.477 (active)		0.033	-0.05	0.017	-0.214	-0.217
TUBGCP4 (UniProt Q9UGJ1)	-0.022	0.011	-0.012	-0.007	0.03	-0.125	-0.022	-0.041	-0.076	0.019
TUBGCP5 (UniProt Q96RT8)	0.11	0.037	-0.064	-0.044	0.103	-0.009	0.113	0.044	-0.121	0.101
TMEM167B (UniProt Q9NRX6)	-0.045	-0.034	0.006	-0.339 (active)		0.133	-0.003	-0.083	-0.075	0.128
TASP1 (UniProt Q9H6P5)	0.009	-0.217	-0.086		0		-0.002	0.053	-0.235	
TMPO (UniProt P42167)	0.053	0.029	0.059	0.047	-0.039	-0.033	0.035	-0.037	0.005	-0.04
TMEM14C (UniProt Q9P0S9)	0.123	0.162	-0.087		0.016		-0.099	0.002	-0.094	
TPM3 (UniProt P06753)	0.014	0.005	0.022	0.123	0.009	-0.039	-0.003	-0.022	0.052	-0.088
UBE2L6 (UniProt O14933)	0.059	0.062	-0.014	0.088	0.033	-0.105	0.109	-0.013	-0.267	-0.024
TBC1D20 isoform 3 (UniProt Q96BZ9)	-0.019	-0.12	-0.066	-0.087	0.021	-0.105	-0.017	-0.095	-0.303	0.025
TUBB4A (UniProt M0QYM7)	-0.009	-0.067	-0.176	-1.05 (active)		0.39	0.138	0.116	-0.516	0.42
TPP2 (UniProt P29144)	-0.007	0.014	-0.009	0.035	0.011	-0.011	-0.009	0.007	-0.008	-0.011
THAP9 (UniProt Q9H5L6)	-0.035	-0.154	-0.203	-0.675 (active)	0.012	0.429	-0.045	0.009	-0.007	0.323
TUBB4A (UniProt P04350)	-0.095	-0.055	-0.001	-0.081	0.059	0.051	-0.138	-0.025	-0.026	-0.01
TRADD (UniProt Q15628)	-0.015	-0.011	-0.003	-0.022	-0.081	-0.03	-0.011	-0.022	-0.034	0.035
TRIM11 (UniProt Q96F44)	0.013	-0.006	-0.029	-0.006	-0.016	-0.03	-0.006	0.015	0.029	-0.003
TDRKH (UniProt Q9Y2W6)	-0.069	-0.036	-0.083	-0.061	-0.028	0.062	0.081	-0.043	0.02	0.074
TUBB6 (UniProt K7ES63)	-0.1	0.021	-0.277	-0.178		0.042	0.122	0.2	-0.278	0.253
